# Results taken from PubChem BioAssay (NCATS).
# Inconclusive results are not listed. Where a call stands in place of a potency, no number is given. Values without a mark were called inactive. Active and inactive are the calls of the source. The call rests on the fitted dose curve; in most records, active means well fitted curve in the direction sought with a large enough effect; inconclusive means small, poorly fitted or top-dose-only effect, or another doubt; inactive means no such curve, though single readings can be large; an effect the other way counts as inactive or inconclusive.
# Columns and labels:
# [1] = target: Rap guanine nucleotide exchange factor 3 (Homo sapiens) (UniProt O95398); test: Confirmatory qHTS for antagonist of cAMP-regulated guanine nucleotide exchange factor 3 (EPAC1) (AID 1645880); conditions: EPAC1 Rap1B-BODIPY-GDP exchange, fluorescence; activity, negative = inhibition: at 115 µM (top of the series); further: nearly all actives have a fitted effect of over 55% in size
# Rap guanine nucleotide exchange factor 3 (Homo sapiens), sequence (O95398 whole entry, looked up): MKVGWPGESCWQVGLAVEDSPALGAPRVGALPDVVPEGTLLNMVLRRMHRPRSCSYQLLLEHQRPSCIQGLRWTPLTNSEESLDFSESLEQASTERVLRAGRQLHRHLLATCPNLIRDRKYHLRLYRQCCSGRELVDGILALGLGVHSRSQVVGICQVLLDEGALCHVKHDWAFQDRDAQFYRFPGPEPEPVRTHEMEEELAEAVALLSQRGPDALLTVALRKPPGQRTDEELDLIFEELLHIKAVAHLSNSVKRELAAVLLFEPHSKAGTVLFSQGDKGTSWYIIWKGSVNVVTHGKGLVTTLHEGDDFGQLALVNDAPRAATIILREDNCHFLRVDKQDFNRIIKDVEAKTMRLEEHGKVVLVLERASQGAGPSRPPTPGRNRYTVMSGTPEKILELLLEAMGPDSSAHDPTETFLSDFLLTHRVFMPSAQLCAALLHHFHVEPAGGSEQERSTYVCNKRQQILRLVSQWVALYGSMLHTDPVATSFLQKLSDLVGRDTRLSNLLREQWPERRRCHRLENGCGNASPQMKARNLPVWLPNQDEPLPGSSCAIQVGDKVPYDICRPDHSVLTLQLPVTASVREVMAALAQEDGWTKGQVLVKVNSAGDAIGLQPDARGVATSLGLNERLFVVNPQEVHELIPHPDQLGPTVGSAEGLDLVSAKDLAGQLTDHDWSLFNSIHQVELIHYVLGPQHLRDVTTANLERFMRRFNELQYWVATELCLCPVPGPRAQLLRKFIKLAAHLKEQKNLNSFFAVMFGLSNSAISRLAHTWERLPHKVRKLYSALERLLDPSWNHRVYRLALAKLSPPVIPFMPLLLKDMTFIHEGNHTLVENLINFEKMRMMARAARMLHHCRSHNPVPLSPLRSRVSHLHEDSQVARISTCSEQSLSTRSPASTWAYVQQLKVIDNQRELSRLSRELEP
# Summary of the method: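 Released BODIPY-GDP fluoresces less than Rap1-bound BODIPY-GDP; the signal is followed at 480/540 nm at 5-min intervals over 30 min, after 5 min at room temperature. Reactions contain 100 nM EPAC1, 250 nM RAP1B-BODIPY-GDP and 50 uM GDP; results are normalized to ATA and DMSO.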
# [2] = target: Rap guanine nucleotide exchange factor 4 (Homo sapiens) (UniProt Q8WZA2); test: Confirmatory qHTS for agonist of cAMP-regulated guanine nucleotide exchange factor 4 (EPAC2) (AID 1645884);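 further: nucleotide exchange releases bodipy-GDP from Rap1 and this lowers its fluorescence; nearly all actives have a fitted effect of over 65% in size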; further: potency means the concentration at half of the fitted maximal effect
# Rap guanine nucleotide exchange factor 4 (Homo sapiens), sequence (Q8WZA2 whole entry, looked up): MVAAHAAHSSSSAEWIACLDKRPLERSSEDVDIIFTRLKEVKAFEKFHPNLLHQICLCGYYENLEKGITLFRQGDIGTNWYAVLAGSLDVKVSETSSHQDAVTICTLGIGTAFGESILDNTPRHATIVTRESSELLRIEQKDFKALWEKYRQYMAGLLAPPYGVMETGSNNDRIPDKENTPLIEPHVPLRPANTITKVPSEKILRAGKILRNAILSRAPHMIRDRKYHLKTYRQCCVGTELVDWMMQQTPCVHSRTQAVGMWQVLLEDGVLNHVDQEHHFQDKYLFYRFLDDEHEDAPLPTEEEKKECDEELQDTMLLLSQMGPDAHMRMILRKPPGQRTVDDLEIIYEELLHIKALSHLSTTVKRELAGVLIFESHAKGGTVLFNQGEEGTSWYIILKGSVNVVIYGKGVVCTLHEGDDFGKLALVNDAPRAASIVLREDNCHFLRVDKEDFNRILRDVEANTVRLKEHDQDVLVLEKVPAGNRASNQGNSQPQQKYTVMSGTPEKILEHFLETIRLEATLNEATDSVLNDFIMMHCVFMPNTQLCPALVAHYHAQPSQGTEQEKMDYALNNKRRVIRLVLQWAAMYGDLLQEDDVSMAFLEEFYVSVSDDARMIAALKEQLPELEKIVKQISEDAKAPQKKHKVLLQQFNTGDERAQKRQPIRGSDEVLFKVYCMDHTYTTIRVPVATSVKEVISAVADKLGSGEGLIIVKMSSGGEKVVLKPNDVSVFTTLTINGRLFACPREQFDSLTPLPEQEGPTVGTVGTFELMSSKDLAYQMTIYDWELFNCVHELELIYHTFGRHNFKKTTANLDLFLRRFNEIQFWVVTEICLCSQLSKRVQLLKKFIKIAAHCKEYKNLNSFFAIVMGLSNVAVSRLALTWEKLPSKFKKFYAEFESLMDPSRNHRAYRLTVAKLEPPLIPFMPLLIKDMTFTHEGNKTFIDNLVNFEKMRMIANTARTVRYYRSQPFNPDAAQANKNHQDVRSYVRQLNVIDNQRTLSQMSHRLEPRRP
# [3] = target: Rap guanine nucleotide exchange factor 4 (Homo sapiens) (UniProt Q8WZA2); test: Confirmatory qHTS for antagonist of cAMP-regulated guanine nucleotide exchange factor 4 (EPAC2) (AID 1645885); further: nearly all actives have a fitted effect of over 25% in size; further: potency means the concentration at half of the fitted maximal effect
# [4] = target: Rap guanine nucleotide exchange factor 3 (Homo sapiens) (UniProt O95398); test: Counterscreen qHTS for antagonist of cAMP-regulated guanine nucleotide exchange factor 3 (EPAC1) (AID 1645888)
# Summary of the method: (§1)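 Rap1B–BODIPY-GDP (250 nM) with 50 uM GDP; compounds pin-transferred to 9.74 nM–152 uM final (activator) or from 7.32 nM upwards (inhibitor). Fluorescence Ex/Em 480/540 nm read at 5 and 30 min, then after adding cAMP or buffer, at room temperature.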
# [5] = target: Rap guanine nucleotide exchange factor 3 (Homo sapiens) (UniProt O95398); test: Counterscreen qHTS for agonist of cAMP-regulated guanine nucleotide exchange factor 3 (EPAC1) (AID 1645889); further: nearly all actives have a fitted effect of over 40% in size; further: potency means the concentration at half of the fitted maximal effect
# Summary of the method: as §1
SMILES,Potency [1],Potency [2],Potency [3],Potency [4],Potency [5],activation [2],"activity change, negative = inhibition [4]",activation [5]
CCCN1C(=O)S/C(=C/c2ccc(N3CCOCC3)o2)C1=O,inactive,112 µM (active),67.5 µM (active),inactive,inactive,,,
CC(NC(=O)/C(C#N)=C/c1ccc(N2CCOCC2)cc1)c1ccccc1 (stereo not given),inactive,112 µM (active),inactive,inactive,,,,
O=C(Cn1c(=O)n(-c2ccccc2)c(=O)c2c3c(sc21)CCC3)c1ccc(Br)cc1,inactive,inactive,inactive,inactive,inactive,,,
CCOc1cc(/C=C2\CCCc3c2nc2ccccc2c3C(=O)O)ccc1OC,inactive,112 µM (active),inactive,inactive,100 µM (active),,,
CC(OC(=O)/C(C#N)=C/c1ccc(N(C)C)cc1)C(=O)N(C)Cc1ccccc1 (stereo not given),inactive,,inactive,,,"3.68% [at 17.1 µM, percent relative to cAMP agonist control]",-0.358% [at 30.8 µM],
N#CC(Sc1ccccn1)c1ccc(Cl)cc1Cl (stereo not given),inactive,inactive,inactive,inactive,inactive,,,
CCN(CC)c1ccc2cc(C=O)c(=O)oc2c1,inactive,,inactive,,12.6 µM (active),"6.38% [at 17.1 µM, percent relative to cAMP agonist control]",96.9% [at 30.8 µM],
CCCCCn1nc(-c2ccccc2)c2nc3ccccc3nc21,inactive,,inactive,,,"2.69% [at 17.1 µM, percent relative to cAMP agonist control]",19.6% [at 30.8 µM],10.8% [at 30.8 µM]
COc1ccc(N=Cc2sc(O)c3ccccc23)cc1,inactive,,inactive,,,"2.81% [at 17.1 µM, percent relative to cAMP agonist control]",46.8% [at 30.8 µM],29% [at 30.8 µM]
COc1ccc(NC2c3ccccc3C(=O)N2c2ccccn2)cc1Cl (stereo not given),inactive,inactive,inactive,inactive,inactive,,,
CCN(CC)c1ccc2cc(-c3nc(-c4ccccc4)no3)c(=O)oc2c1,inactive,31.6 µM (active),6.01 µM (active),inactive,56.2 µM (active),,,
CC(/C=C/c1ccc(N(C)C)cc1)=N\N=C1\NC(=O)CC(C(=O)Nc2ccccc2)S1 (stereo not given),inactive,,inactive,,,"10% [at 17.1 µM, percent relative to cAMP agonist control]",-3.02% [at 30.8 µM],
NC(=O)c1c(NC(=O)c2ccccc2)sc2c1CCN(Cc1ccccc1)C2,inactive,112 µM (active),84.9 µM (active),inactive,39.8 µM (active),,,
CCc1cccc(CC)c1N1C(=O)C2=C(SCCCS2)C1=O,inactive,112 µM (active),inactive,inactive,,,,
CC(=O)Nc1sc2c(c1-c1nc3ccccc3s1)CN(C(C)C)CC2,inactive,,inactive,,10 µM (active),"18.6% [at 17.1 µM, percent relative to cAMP agonist control]",28.4% [at 30.8 µM],
Cc1ccc(-c2csc3ncnc(Nc4ccc(C(=O)O)cc4)c23)cc1,inactive,inactive,inactive,inactive,inactive,,,
Cc1ccc2c(c1C)OC(=O)CC2c1ccccc1 (stereo not given),inactive,inactive,inactive,inactive,inactive,,,
O=C(Cn1ccc(=O)[nH]c1=O)c1ccc([N+](=O)[O-])o1,inactive,,inactive,,,"15.2% [at 17.1 µM, percent relative to cAMP agonist control]",-11.8% [at 30.8 µM],18.6% [at 30.8 µM]
CCC(C)n1c(=N)c(C#N)cc2c(=O)n3ccccc3nc21 (stereo not given),inactive,,inactive,,,"-1.22% [at 17.1 µM, percent relative to cAMP agonist control]",-20.2% [at 30.8 µM],-4.07% [at 30.8 µM]
CCOc1ccccc1NC(=O)CSc1nccn1-c1cccc(C)c1,inactive,inactive,inactive,inactive,inactive,,,

SMILES,Potency [1],Potency [2],Potency [3],Potency [4],Potency [5],activation [2],"activity change, negative = inhibition [4]",activation [5]
COc1ccc(N=Cc2c(O)n(-c3cccc(C)n3)c(=O)c3ccccc23)c(OC)c1,inactive,,inactive,,,"-25.1% [at 17.1 µM, percent relative to cAMP agonist control]",31% [at 30.8 µM],19.8% [at 30.8 µM]
O=c1oc2ccc(Cl)cc2nc1/C=C(\O)c1cccs1,inactive,,inactive,,,"14.5% [at 17.1 µM, percent relative to cAMP agonist control]",7.64% [at 30.8 µM],11.4% [at 30.8 µM]
Cc1cccc(NCc2cccc3ccccc23)n1,inactive,,inactive,,,"4.47% [at 17.1 µM, percent relative to cAMP agonist control]",-11.4% [at 30.8 µM],
COc1ccccc1C(=O)NNC(=O)CCCN1C(=O)/C(=C/c2cccs2)SC1=S,inactive,,inactive,,,"1.7% [at 17.1 µM, percent relative to cAMP agonist control]",10.7% [at 30.8 µM],
COc1ccc(CN(C(=O)c2cccs2)c2ccccc2)cc1,inactive,,inactive,,,"16.8% [at 17.1 µM, percent relative to cAMP agonist control]",-5.93% [at 30.8 µM],12% [at 30.8 µM]
CCc1ccc(NC(=O)/C(C#N)=C/c2cc3ccc(C)cc3nc2N2CCOCC2)cc1,inactive,,inactive,,,"0% [at 17.1 µM, percent relative to cAMP agonist control]",-18.1% [at 30.8 µM],
Cc1cccc(-n2c(N)c(-c3nc4ccccc4n3C)c3nc4ccccc4nc32)c1,inactive,,inactive,,,"17.4% [at 17.1 µM, percent relative to cAMP agonist control]",-16.7% [at 30.8 µM],
Cn1cc(/C=C2\SC(=S)N(NC(=O)c3ccccc3Cl)C2=O)c2ccccc21,inactive,100 µM (active),inactive,inactive,63.1 µM (active),,,
O=C1c2cccc3c(N4CCCCC4)ccc(c23)C(=O)N1c1ccc(O)cc1,inactive,112 µM (active),inactive,inactive,inactive,,,
O=C(N=c1ccn(-c2nc3ccccc3nc2NS(=O)(=O)c2ccccc2)cc1)c1ccccc1Cl,inactive,89.1 µM (active),75.7 µM (active),inactive,79.4 µM (active),,,
O=[N+]([O-])c1ccc(N(c2ccccc2)c2ccccc2)cc1,inactive,,inactive,,,"3.9% [at 17.1 µM, percent relative to cAMP agonist control]",-24.8% [at 30.8 µM],15.8% [at 30.8 µM]
COc1cc(/C=C(\C#N)c2nc3ccccc3o2)ccc1O,inactive,,inactive,,,"7.08% [at 17.1 µM, percent relative to cAMP agonist control]",3.99% [at 30.8 µM],23.5% [at 30.8 µM]
CCN(C(=O)CN1CCN(c2ccccc2O)CC1)c1c(N)n(Cc2ccccc2)c(=O)[nH]c1=O,inactive,inactive,inactive,inactive,,,,
Cc1ccc2cccc(OC(=O)c3c(F)cccc3Cl)c2n1,inactive,inactive,inactive,inactive,,,,
Cc1ccc(N2C(=O)c3cccc4c(N)ccc(c34)C2=O)c2cccnc12,inactive,112 µM (active),inactive,inactive,10 µM (active),,,
Cc1ccc(N=Cc2sc(O)c3ccccc23)c(C)c1,inactive,,inactive,,,"-3.2% [at 17.1 µM, percent relative to cAMP agonist control]",-0.317% [at 30.8 µM],10.3% [at 30.8 µM]
Cc1cccn2c(=O)c(/C=C(\C#N)c3nc4ccccc4n3C)c(Oc3ccc(Br)cc3)nc12,inactive,inactive,inactive,inactive,39.8 µM (active),,,
CC(C)(C)CNC(=O)c1cccc2c1C(=O)c1ccc(-c3cc4ccccc4o3)cc1S2(=O)=O,inactive,79.4 µM (active),inactive,inactive,inactive,,,
COc1ccc(CN(C)C(=O)CC(c2ccccc2)c2ccccc2)cc1,inactive,inactive,inactive,inactive,inactive,,,
COC(=O)c1cc(NC(=O)c2ccccc2)c(=O)oc1C/C=N\OCc1ccc(Cl)cc1Cl,inactive,,inactive,,,"-1.43% [at 17.1 µM, percent relative to cAMP agonist control]",-10.8% [at 30.8 µM],26% [at 30.8 µM]
